# The full data set covers some 7,900 targets. This sample favours those with a hit. About 0.6% of all pairs of compound and target were hits. Values without a mark were called inactive.
# Tests used:
# Assay in all cases: log2 fold change, soluble protein after heating vs DMSO (PISA); higher = thermal stabilisation; K562 cells, 10 uM, 30 min; active = over 0.2 and 3.5 SD of the protein, either way, in both replicates (recomputed)
# erlotinib = compound: C#Cc1cccc(Nc2ncnc3cc(OCCOC)c(OCCOC)cc23)c1 [erlotinib]
# How it was run: (§1)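 K562 cells at 2×10^6 cells/mL were given 10 μM compound for 30 min. Aliquots then went through 3 min of heating across 48°C-58°C, were pooled, and were extracted in PBS with 0.5% NP-40 at 4°C, and the supernatant after 21,000xg for 90 min was quantified by TMTpro 16plex LC-MS/MS with channel sums equalised. Thermal stability relative to control samples, from duplicates, is given as log2 fold change.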
# [1] = compound: C/C(=N\NC(=O)C1=CC(=CC=C1)S(=O)(=O)N2CCOCC2)/C3=C(C=CC(=C3)Cl)O
# How it was run: as §1
# [2] = compound: C1=CC(=C(C=C1Cl)C2=NC3=NC=CN=C3C(=N2)NC4=CC=NC=C4)F
# How it was run: as §1
# [3] = compound: C1=CC(=CC=C1C2=NC3=C(N2)C=C(C=C3)C(=O)N)OC4=CC=C(C=C4)Cl
# How it was run: as §1
# [4] = compound: C1=CC2=C(C=CC(=C2)/C=C\3/C(=O)NC(=NCC4=CC=CS4)S3)N=C1
# How it was run: as §1
# [5] = compound: C1=CC2=NC=CN=C2C=C1/C=C/3\C(=O)NC(=O)S3
# How it was run: as §1
# [6] = compound: C1=CC=C(C=C1)C2=NC(=C(N2)C3=CC=NC=C3)C4=CC(=C(C=C4)Cl)O
# How it was run: as §1
# [7] = compound: C1=CC=C2C(=C1)C3=NNC4=CC=CC(=C43)C2=O
# How it was run: as §1
# [8] = compound: C1CCN(C1)C(=O)NC2=CC=CC(=C2)NC3=NC=C(C(=N3)NCCC4=CN=CN4)Br
# How it was run: as §1
# [9] = compound: C1CN(CCC1(CC2=CC=C(C=C2)Cl)N)C3=NC=NC4=C3C=CN4
# How it was run: as §1
# IRAK-1-4 Inhibitor I = compound: C1COCCN1CCN2C3=CC=CC=C3N=C2NC(=O)C4=CC(=CC=C4)[N+](=O)[O-] [IRAK-1-4 Inhibitor I]
# How it was run: as §1
# ibrutinib = compound: C=CC(=O)N1CCC[C@@H](n2nc(-c3ccc(Oc4ccccc4)cc3)c3c(N)ncnc32)C1 [ibrutinib]
# How it was run: as §1
# [10] = compound: CC(=O)c1cnc2ccc(-c3cc(Cl)c(O)c(Cl)c3)nc2c1N[C@H]1CC[C@H](CN(C)C)CC1
# How it was run: as §1
# ralimetinib = compound: CC(C)(C)Cn1c(N)nc2ccc(-c3[nH]c(C(C)(C)C)nc3-c3ccc(F)cc3)nc21 [ralimetinib]
# How it was run: as §1
# [11] = compound: CC(C)(O)CC(=O)NCCn1ccc2ncnc(Nc3ccc(Oc4cccc(C(F)(F)F)c4)c(Cl)c3)c21
# How it was run: as §1
# [12] = compound: CC(C)C1=C2N=C(C=C(N2N=C1)NCC3=CC=CC=C3)NCCCCCCN
# How it was run: as §1
# [13] = compound: CC(C)C[C@@H](C=O)NC(=O)[C@H](CC(C)C)NC(=O)[C@H](CC(C)C)NC(=O)OCc1ccccc1
# How it was run: as §1
# pinometostat = compound: CC(C)N(C[C@H]1O[C@@H](n2cnc3c(N)ncnc32)[C@H](O)[C@@H]1O)[C@H]1C[C@@H](CCc2nc3cc(C(C)(C)C)ccc3[nH]2)C1 [pinometostat]
# How it was run: as §1
# [14] = compound: CC1=C(C(CC(=O)N1)C2=CC=C(C=C2)C(F)(F)F)C(=O)NC3=C(C=C4C(=C3)C=NN4)F
# How it was run: as §1
# [15] = compound: CC1=C(C2=C(C=C1)C(=O)C3=CC=CC=C3N2CCCN)C
# How it was run: as §1
# Sequence of UniProt P55786 (P55786 whole entry, looked up): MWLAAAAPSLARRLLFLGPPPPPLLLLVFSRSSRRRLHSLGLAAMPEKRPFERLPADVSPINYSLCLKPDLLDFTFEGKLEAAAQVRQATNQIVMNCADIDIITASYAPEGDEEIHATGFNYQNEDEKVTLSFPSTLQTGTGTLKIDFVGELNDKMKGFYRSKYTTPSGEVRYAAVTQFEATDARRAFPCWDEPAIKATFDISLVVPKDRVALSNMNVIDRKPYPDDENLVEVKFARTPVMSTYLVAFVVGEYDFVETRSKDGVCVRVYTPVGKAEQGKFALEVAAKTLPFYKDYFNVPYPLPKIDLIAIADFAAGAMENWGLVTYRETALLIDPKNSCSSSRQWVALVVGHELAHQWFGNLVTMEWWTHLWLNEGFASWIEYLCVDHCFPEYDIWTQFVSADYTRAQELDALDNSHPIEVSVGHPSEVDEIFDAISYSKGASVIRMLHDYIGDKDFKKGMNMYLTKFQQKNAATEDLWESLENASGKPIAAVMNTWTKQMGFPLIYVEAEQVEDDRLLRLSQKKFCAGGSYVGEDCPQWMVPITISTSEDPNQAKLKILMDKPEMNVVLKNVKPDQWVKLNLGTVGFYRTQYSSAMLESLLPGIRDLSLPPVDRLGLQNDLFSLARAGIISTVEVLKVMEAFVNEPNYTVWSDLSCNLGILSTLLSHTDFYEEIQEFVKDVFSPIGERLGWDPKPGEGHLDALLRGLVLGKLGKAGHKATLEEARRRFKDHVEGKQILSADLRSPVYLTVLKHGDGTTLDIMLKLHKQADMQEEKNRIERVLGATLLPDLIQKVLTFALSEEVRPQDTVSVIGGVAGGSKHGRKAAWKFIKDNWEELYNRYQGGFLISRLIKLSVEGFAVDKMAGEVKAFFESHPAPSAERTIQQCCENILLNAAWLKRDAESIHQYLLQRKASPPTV
# Sequence of UniProt Q8NI08 (Q8NI08 whole entry, looked up): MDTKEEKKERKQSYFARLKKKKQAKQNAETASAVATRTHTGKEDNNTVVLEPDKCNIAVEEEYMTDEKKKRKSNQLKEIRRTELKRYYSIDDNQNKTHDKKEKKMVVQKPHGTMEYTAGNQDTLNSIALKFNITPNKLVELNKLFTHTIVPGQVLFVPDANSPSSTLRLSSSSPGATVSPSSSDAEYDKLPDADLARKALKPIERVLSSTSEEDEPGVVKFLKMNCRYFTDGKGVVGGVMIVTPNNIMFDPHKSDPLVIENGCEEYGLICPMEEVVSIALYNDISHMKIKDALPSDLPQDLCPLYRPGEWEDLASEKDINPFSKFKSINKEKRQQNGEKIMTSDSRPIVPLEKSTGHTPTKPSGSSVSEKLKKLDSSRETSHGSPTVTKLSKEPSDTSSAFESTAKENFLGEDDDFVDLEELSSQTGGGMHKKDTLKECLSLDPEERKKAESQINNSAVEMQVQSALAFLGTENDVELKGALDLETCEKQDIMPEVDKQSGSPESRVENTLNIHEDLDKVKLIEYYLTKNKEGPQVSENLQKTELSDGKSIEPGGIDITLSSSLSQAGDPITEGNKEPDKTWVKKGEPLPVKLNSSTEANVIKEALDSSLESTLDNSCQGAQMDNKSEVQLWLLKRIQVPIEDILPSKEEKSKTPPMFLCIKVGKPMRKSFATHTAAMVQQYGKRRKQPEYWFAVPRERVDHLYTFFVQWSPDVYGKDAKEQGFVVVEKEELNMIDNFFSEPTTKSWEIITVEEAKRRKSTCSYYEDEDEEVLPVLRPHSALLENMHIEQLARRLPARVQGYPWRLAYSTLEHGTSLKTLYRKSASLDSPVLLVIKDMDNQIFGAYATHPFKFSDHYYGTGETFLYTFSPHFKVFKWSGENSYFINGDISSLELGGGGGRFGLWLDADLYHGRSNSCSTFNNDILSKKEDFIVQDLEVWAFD
# Sequence of UniProt Q6N063 (Q6N063 whole entry, looked up): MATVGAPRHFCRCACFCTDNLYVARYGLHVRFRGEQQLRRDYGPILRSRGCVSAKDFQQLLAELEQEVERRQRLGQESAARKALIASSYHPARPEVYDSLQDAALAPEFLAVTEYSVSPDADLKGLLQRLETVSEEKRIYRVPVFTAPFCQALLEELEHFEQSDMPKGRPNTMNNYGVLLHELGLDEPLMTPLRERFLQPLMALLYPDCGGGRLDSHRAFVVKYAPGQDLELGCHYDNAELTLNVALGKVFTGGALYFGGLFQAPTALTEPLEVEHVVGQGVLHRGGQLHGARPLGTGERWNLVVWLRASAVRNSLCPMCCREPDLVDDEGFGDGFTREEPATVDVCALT
# Sequence of UniProt Q9BT67 (Q9BT67 whole entry, looked up): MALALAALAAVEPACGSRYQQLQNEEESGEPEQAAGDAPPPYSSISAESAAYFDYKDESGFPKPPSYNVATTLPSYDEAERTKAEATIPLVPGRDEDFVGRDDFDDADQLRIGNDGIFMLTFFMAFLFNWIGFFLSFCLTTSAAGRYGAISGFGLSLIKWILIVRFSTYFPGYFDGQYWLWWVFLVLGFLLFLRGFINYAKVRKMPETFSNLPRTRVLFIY
# Sequence of UniProt O60551 (O60551 whole entry, looked up): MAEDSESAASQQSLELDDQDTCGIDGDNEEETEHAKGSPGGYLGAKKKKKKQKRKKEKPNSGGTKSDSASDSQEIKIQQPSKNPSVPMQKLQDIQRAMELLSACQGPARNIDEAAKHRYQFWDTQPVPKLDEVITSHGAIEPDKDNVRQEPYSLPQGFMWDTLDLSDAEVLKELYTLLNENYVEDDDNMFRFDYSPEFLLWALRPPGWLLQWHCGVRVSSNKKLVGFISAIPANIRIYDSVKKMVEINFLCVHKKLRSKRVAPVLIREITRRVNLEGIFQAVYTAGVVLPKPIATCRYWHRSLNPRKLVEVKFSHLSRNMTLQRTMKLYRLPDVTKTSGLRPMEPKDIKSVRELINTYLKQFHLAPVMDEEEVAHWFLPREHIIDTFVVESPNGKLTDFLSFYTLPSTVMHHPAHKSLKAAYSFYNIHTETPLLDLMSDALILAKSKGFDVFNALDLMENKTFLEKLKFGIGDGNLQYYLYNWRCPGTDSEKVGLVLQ
# Sequence of UniProt P46087 (P46087 whole entry, looked up): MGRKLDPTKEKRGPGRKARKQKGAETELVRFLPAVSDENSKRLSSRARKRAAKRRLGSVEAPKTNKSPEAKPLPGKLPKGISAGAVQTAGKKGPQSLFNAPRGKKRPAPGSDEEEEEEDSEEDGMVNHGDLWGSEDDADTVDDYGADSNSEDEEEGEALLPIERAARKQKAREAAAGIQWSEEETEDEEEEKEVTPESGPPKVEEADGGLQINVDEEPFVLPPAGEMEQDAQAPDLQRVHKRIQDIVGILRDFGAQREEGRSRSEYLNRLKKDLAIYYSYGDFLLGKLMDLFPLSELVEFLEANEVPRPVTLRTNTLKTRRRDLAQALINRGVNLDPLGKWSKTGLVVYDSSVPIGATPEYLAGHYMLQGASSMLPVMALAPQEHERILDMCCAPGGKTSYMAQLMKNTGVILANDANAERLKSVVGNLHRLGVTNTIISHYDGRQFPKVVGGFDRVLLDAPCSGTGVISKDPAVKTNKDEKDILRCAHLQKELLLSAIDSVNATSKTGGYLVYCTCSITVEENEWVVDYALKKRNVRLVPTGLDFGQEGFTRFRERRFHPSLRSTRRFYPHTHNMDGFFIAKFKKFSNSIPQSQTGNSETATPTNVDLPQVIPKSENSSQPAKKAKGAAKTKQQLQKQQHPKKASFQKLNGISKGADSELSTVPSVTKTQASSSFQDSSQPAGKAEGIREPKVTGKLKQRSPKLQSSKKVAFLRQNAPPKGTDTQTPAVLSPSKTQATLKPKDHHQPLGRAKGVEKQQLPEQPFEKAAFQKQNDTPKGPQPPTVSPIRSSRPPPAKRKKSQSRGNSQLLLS
# Sequence of UniProt O00217 (O00217 whole entry, looked up): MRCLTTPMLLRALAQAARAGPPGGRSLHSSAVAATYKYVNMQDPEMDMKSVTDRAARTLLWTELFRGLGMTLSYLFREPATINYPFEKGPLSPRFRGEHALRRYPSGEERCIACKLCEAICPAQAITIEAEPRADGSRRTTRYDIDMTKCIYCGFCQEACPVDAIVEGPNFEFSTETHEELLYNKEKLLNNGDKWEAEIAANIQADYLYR
# Sequence of UniProt Q330K2 (Q330K2 whole entry, looked up): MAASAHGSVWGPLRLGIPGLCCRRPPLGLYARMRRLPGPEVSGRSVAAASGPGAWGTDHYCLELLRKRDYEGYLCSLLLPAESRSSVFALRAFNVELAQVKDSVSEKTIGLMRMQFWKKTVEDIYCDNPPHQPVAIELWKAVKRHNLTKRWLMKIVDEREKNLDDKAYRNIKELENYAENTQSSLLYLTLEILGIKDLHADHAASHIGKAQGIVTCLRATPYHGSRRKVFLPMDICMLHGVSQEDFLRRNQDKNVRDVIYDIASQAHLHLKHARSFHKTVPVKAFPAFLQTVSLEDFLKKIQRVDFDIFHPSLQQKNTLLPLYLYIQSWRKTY
# Sequence of UniProt Q9UMY1 (Q9UMY1 whole entry, looked up): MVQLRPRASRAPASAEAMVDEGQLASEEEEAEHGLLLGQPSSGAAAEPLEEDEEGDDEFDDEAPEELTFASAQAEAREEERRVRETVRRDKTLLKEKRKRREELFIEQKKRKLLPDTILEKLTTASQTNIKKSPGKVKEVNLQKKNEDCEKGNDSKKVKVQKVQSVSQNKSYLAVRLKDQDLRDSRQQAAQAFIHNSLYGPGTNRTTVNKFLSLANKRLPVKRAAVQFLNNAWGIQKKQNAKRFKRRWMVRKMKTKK
# Sequence of UniProt Q9UH92 (Q9UH92 whole entry, looked up): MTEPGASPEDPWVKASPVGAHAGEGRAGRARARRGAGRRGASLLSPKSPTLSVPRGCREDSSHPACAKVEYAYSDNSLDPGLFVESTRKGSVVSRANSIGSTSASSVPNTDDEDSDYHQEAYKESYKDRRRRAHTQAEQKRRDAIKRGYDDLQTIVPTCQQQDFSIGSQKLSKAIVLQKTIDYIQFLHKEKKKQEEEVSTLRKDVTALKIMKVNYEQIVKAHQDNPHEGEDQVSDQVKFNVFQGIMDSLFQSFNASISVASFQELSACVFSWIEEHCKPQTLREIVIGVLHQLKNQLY
Target,log2 fold change (erlotinib),log2 fold change [1],log2 fold change [2],log2 fold change [3],log2 fold change [4],log2 fold change [5],log2 fold change [6],log2 fold change [7],log2 fold change [8],log2 fold change [9],log2 fold change (IRAK-1-4 Inhibitor I),log2 fold change (ibrutinib),log2 fold change [10],log2 fold change (ralimetinib),log2 fold change [11],log2 fold change [12],log2 fold change [13],log2 fold change (pinometostat),log2 fold change [14],log2 fold change [15]
NDFIP1 (UniProt Q9BT67),-0.066,0.07,-0.046,0.077,-0.244,0.046,0.005,0.122,-0.234,-0.168,-0.135,-0.083,0.146,0.084,-0.401,-1.2 (active),0.302,0.048,0.241,0.152
NEU1 (UniProt Q99519),0.001,-0.05,-0.027,0.101,0.003,0,-0.018,-0.011,0.012,-0.047,-0.136,-0.069,-0.175,0.05,0.018,-0.379 (active),0.166,-0.021,0.049,-0.131
NDUFAF6 (UniProt Q330K2),0.028,-0.009,0.059,0.058,0.071,0.12,0.065,-0.051,0.049,0.074,0.129,-0.044,-0.107,0.039,-0.214,-0.235,0.083,-0.132,0.091,-0.109
NOP2 isoform 4 (UniProt P46087),-0.17,-0.261,-0.349,-0.064,-0.045,0.272,-0.255,0.078,0.023,0.006,-0.111,-0.278,0.308,0.205,0.163,0.241,0.194,0.325,-0.062,-0.474
MRPS18B (UniProt Q9Y676),0.026,0.101,-0.051,0.124,0.03,0.034,0.027,0.119,0.079,-0.119,-0.026,0.103,-0.096,-0.022,-0.025,-0.043,0.137,-0.005,0.056,-0.068
MT-ND1 (UniProt P03886),-0.075,0.031,-0.028,0.097,-0.005,0.032,0.053,0.12,-0.187,0.018,0.104,-0.009,-0.072,0.071,-0.142,-0.142,-0.102,-0.092,-0.115,0.119
NCOR1 (UniProt O75376),-0.057,0.021,-0.034,0.041,0.08,0.026,0.044,-0.21,-0.055,-0.051,0.052,0.078,-0.46 (active),0.01,0.011,0.055,0.022,0.05,-0.084,0.093
"NA, A0A096LPI6",-0.009,-0.009,0.047,0.02,-0.051,0.04,0.023,-0.004,0.008,0.035,0.065,0.022,0.046,-0.057,0.008,0.058,-0.016,-0.043,0.018,0.004
NMT2 (UniProt O60551),0.028,0.031,0.007,0.004,0.062,0.032,-0.043,0.021,0.041,-0.369 (active),0.006,0.064,-0.031,-0.017,-0.022,-0.125,-0.019,0.053,0.037,0.01
NCOA7 (UniProt Q8NI08),-0.027,0.063,-0.047,0.004,0.07,-0.048,0.014,0.011,0.024,0.045,0.017,-0.056,-0.075,0.052,-0.005,-0.088,0.072,0.019,-0.033,-0.009
NPEPPS (UniProt P55786),0.002,0.058,0.054,-0.027,0.061,0.002,0.005,0.035,-0.009,0.045,0.039,0,-0.013,0.021,-0.117,0.254 (active),-0.035,-0.026,-0.01,0.045
OTUD4 (UniProt Q01804),-0.032,-0.035,-0.137,0.042,-0.033,-0.025,0,0.038,-0.011,0.04,0.007,0.008,-0.029,0.1,0.013,0.035,0.052,0.128,-0.033,0.244
NDUFS8 (UniProt O00217),0.015,0.045,0.023,0.033,0.039,0.027,0.029,0.007,0.014,0.035,0.087,0.034,-0.02,-0.083,-0.099,-0.145,0.017,0.005,0.034,0.075
OGFOD2 (UniProt Q6N063),-0.051,-0.283 (active),-0.047,0.011,0.089,0.14,0.004,0.041,0.023,0.017,0.016,-0.023,-0.102,0.011,-0.031,-0.079,0.002,0.025,-0.001,-0.073
MLX (UniProt Q9UH92),0.038,0.135,-0.057,0.062,0.032,-0.094,-0.041,-0.076,-0.012,-0.143,-0.033,-0.058,-0.132,0.077,-0.163,-0.236,0.14,0.016,0.043,-0.008
NOL7 (UniProt Q9UMY1),-0.151,-0.208,-0.728 (active),0.005,-0.179,0,-0.071,-0.058,0.045,-0.189,-0.139,0.036,0.158,0.041,0.043,0.016,0.141,0.242,0.059,-0.485

# — the supplement of paper PMC10849652
